Screen size: about 64,000 compounds; about 2,200 (3.4%) were called active.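 The calls were made as follows: active = calcium fluorescence response, raw or row-and-column corrected B-score, differing from the plate sample mean either way at a set confidence level, mostly lower; inactive = the rest.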 The entries come from a sample that favours actives as a whole.

Our source for the B-score values is PubChem BioAssay AID628 (Vanderbilt High Throughput Screening Facility, 2007).

Muscarinic acetylcholine receptor M1 (Rattus norvegicus), sequence (P08482 whole entry, looked up): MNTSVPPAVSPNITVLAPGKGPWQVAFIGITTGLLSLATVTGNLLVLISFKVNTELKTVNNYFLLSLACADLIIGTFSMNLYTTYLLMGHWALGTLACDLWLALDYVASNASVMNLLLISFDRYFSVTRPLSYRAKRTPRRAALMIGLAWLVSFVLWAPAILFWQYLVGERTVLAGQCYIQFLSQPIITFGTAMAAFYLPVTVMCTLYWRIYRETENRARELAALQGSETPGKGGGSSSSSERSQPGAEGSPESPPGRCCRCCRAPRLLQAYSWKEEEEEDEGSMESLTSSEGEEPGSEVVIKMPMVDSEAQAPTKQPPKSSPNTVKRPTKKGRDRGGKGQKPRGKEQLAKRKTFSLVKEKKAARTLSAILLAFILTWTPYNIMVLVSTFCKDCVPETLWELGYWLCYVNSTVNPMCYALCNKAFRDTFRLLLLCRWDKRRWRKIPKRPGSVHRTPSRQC

This test has as its target Muscarinic acetylcholine receptor M1 (Rattus norvegicus) (UniProt P08482). The test can be described thus: blocks the rat M1 muscarinic receptor response to acetylcholine (AID 628). The note with it: CHO-M1 cells, Fluo-4 calcium, ACh EC80 antagonist mode; at 10 µM; stronger effect = lower value.
For `CSCCC(Nc1nc2ccccc2s1)C(=O)O` (stereo not drawn), the B-score is 0.99 (inactive).
As for `CCOC(=O)N1CCC(NC(=O)c2cnn3ccccc23)CC1`, the B-score was 0.733 (inactive).
The value for `Cc1cc(NC(=O)CCC2COc3ccccc3O2)no1` (stereo not drawn) was -0.711 (inactive).
The value for `CCCC(=O)Nc1ccccc1N1CCN(C(=O)c2ccccc2)CC1` was 0.0711 (inactive).
The value for `COc1cc(C2C(C(=O)Nc3ccc(F)cc3)=C(C)Nc3nc(CCCO)nn32)cc(OC)c1OC` (stereo not drawn) was 0.464 (inactive).
`COC(=O)C1=C(C)Nc2ncnn2C1c1ccco1` (stereo not drawn): the B-score was 0.342 (inactive).
The value for `Cc1c(C(=O)NCC2CCCO2)sc2nc(-c3ccccc3)cn12` (stereo not drawn) was 0.0376 (inactive); that for `Cc1ccc(-c2csc3nnc(SCC(=O)NCc4ccco4)n23)cc1` was -10.4 (active).
The value for `COC(=O)c1sc(NC(=O)c2ccc(OC)cc2OC)nc1C` was 0.124 (inactive); that for `CCN1CCCC1CNc1ncnc2c1[nH]c1ccc(F)cc12` (stereo not drawn) was 0.215 (inactive).
The value for `CN(CC(=O)NC1CCCCC1)S(=O)(=O)c1cccc2cccnc12` was -0.865 (inactive); that for `CCC(=O)c1ccc(OCC(O)CN2C(=O)NC(C)(C)C2=O)cc1` (stereo not drawn) was 0.82 (active); that for `COC(=O)COc1ccc(S(=O)(=O)N2CCOCC2)cc1` was 0.524 (inactive).
In the case of `O=C(C1CC1)N1CCN=C1SCc1ccc(Cl)cc1`, the B-score was 0.588 (inactive).
For `CC1Cc2nc(SCC(=O)Nc3ccccc3F)n(C)c(=O)c2S1` (stereo not drawn), the B-score is -0.851 (inactive).
Regarding `Cc1ccc(-c2noc(CN3CCN(Cc4ccccc4)CC3)n2)cc1`, the B-score is -0.779 (inactive).
The value for `CCOC(=O)N1CCC(Nc2c(NCCN3CCN(c4cccc(Cl)c4)CC3)c(=O)c2=O)CC1` was 0.00829 (inactive).
The value for `COc1ccccc1OCCOc1ccc(/C=N/n2cnnc2)cc1` was -2.39 (active).
In the case of `COc1ccc(Br)cc1/C=N/n1c(C)nnc1C`, the B-score was 0.304 (inactive).
The value for `O=C(CSc1nnnn1-c1ccc2c(c1)CCC2)Nc1ccc2c(c1)OCCO2` was -1.02 (inactive); that for `O=C(CSc1nc2[nH]ncc2c(=O)n1-c1ccccc1)N1CCCc2ccccc21` was 0.281 (inactive).
Consider `CCCCN(CCCC)C(=O)CCS(=O)(=O)c1ccc2c(c1)n(C)c(=O)c(=O)n2C`, for which the B-score is -3.55 (active).
The value for `CCC(C)(C(=O)NC1CCCC1)N(C(=O)CNC(C)=O)c1ccc(C)cc1` (stereo not drawn) was 0.0894 (inactive); that for `Cn1nc(-c2ccc(Cl)cc2)c2cc(C(=O)NCc3ccco3)sc21` was 0.443 (inactive).
For `COc1ccc(-c2noc(COc3ccc(Cl)c(C)c3)n2)cc1`, the B-score is -0.385 (inactive).
The value for `OC(COc1cccc(OCC(O)CN2CCCC2)c1)CN1CCCC1` (stereo not drawn) was -0.0676 (inactive).
The value for `Cc1ccc(Cc2cncc(O)c2)cc1S(=O)(=O)O` was -0.895 (inactive); that for `CCOc1ccccc1N=C1NC(=O)CS1` was 0.266 (inactive).
The value for `c1ccc2c(c1)OCC(CNc1ncnc3nc[nH]c13)O2` (stereo not drawn) was -5.49 (active); that for `COC(=O)c1c(NC(=O)CCN2CCOCC2)sc2c1CCCC2` was 0.415 (inactive); that for `COc1ccc(-n2nnnc2SCC(=O)c2ccc(OC)c(OC)c2)cc1` was -0.785 (inactive).
As to `Cc1ccc(S(=O)(=O)C(C#N)c2nc3ccccc3nc2N2CCCC2)cc1C` (stereo not drawn), the B-score is 0.0971 (inactive).
The value for `COC(=O)Nc1c(C)n(C)n(-c2ccccc2)c1=O` was -0.678 (inactive); that for `CC(C)N1C(=O)C2C(C(=O)NC3CCCCC3)C3C=CC2(O3)C1C(=O)NC1CCCC1` (stereo not drawn) was -0.055 (inactive); that for `COC(=O)Nc1ccc(S(=O)(=O)N(C)CC(F)(F)C(F)F)cc1` was 0.467 (inactive).
The value for `COC(=O)c1cc(OC)c(OC)cc1NC(=O)C1CCCO1` (stereo not drawn) was -0.418 (inactive); that for `COc1ccc(OC)c(C(=O)c2coc3ccc(OC)cc23)c1` was -1.32 (inactive).
The value for `COc1ccc(OCC(=O)OCCN(C)C)cc1` was 0.389 (inactive); that for `Cc1ccc2oc(=O)c3cnn(CC(=O)N4CCN(c5ccccn5)CC4)c3c2c1` was 0.00225 (inactive).
Consider `CCOC(=O)CSc1nc2sc3c(c2c(=O)[nH]1)CC(C)(C)OC3`, for which the B-score was 1.04 (inactive).
The value for `CC(C)NS(=O)(=O)c1ccc(NC(=O)c2cccnc2)cc1` was 1.03 (inactive); that for `O=C(CSc1nc2ccccc2o1)N1CCN(c2ccc(Cl)cc2)CC1` was -0.0538 (inactive).
Take `Cc1ccc(S(=O)(=O)Nc2ccccc2CNc2c(C)n(C)n(-c3ccccc3)c2=O)cc1`: the B-score was 0.193 (inactive).
The value for `O=C(C(NS(=O)(=O)c1cccc2nsnc12)c1ccccc1)N1CCN(c2ccccn2)CC1` (stereo not drawn) was -4.43 (active); that for `O=C(OCc1ccccc1F)c1ccc2c(c1)OCCO2` was 0.0701 (inactive).
The value for `O=C(COC(=O)c1ccc2c(c1)OCCO2)NCc1ccccc1` was 0.116 (inactive).
The value for `CCOc1cccc(C(=O)Nc2cccnc2)c1` was 1.02 (inactive).
As for `O=C(c1ccc(-n2cnnn2)cc1)N1CCN(C(c2ccccc2)c2ccccc2)CC1`, the B-score was -10.9 (active).
Consider `O=C(CSc1nnc(-c2cccs2)n1Cc1ccco1)c1ccc2c(c1)OCO2`, for which the B-score was 0.219 (inactive).
The value for `Cc1ccc(Cn2c(NC(=O)c3ccco3)nc3ccccc32)cc1` was 0.141 (inactive).
Regarding `Cc1ccc(C(C(=O)NC2CCCC2)N(Cc2ccco2)C(=O)CCC(=O)Nc2ccccn2)cc1` (stereo not drawn), the B-score was -0.0611 (inactive).
The value for `O=C(CSc1nnnn1C1CCCC1)Nc1ccc2c(c1)OCCO2` was -1.53 (inactive); that for `Cc1c(C)c2cc3c4c(oc3c(C)c2oc1=O)CCCC4` was -2.52 (active).
The value for `CC12CCC(C(=O)N(CCC#N)CCC#N)(CC1=O)C2(C)C` (stereo not drawn) was 0.00852 (inactive); that for `CCC(=O)Nc1ccc2c(c1)nc(CCN1CCN(C)CC1)n2C` was 0.254 (inactive); that for `CCOC(=O)Cc1csc(NC(=O)CSc2nc(C)cc(=O)[nH]2)n1` was -0.287 (inactive).
The value for `CCc1c(C)sc(NC(=O)c2ccc(Br)o2)c1C(=O)OC` was -0.053 (inactive); that for `CC1CCCC(C)N1CCCNC(=O)c1cc2c(=O)n(C)c3ccccc3c2n1C` (stereo not drawn) was -3.75 (active); that for `C=CCn1c2ccccc2c2nnc(SC(CC)C(=O)Nc3nc(C)c(C(=O)OCC)s3)nc21` (stereo not drawn) was 0.9 (inactive).
Consider `O=C(CCN1C(=O)COc2ccccc21)NCCCN1CCN(c2ccc(F)cc2)CC1`, for which the B-score was -2.15 (active).
The value for `CC(NC(=O)Nc1ccccc1)c1ccccc1` (stereo not drawn) was 0.2 (inactive); that for `CCOC(=O)Cn1c2c(c(-c3ccccc3OC)cc1=O)CCCC2` was -0.0571 (inactive).
The value for `COc1ccc(C2C(C(=O)Nc3ccccc3OC)=C(C)Nc3nnnn32)c(OC)c1` (stereo not drawn) was -0.00786 (inactive); that for `O=C(NC1=NCCS1)c1ccc(Cl)s1` was -2.35 (active).
Turning to `O=C1CCCC2=C1C(c1cccs1)n1nc(SCc3ccccc3)nc1N2` (stereo not drawn), the B-score is 1.97 (inactive).
For `COc1ccc(-c2c(C)nn3c(N4CCC(C(=O)N5CCCCC5)CC4)cc(C)nc23)cc1OC`, the B-score was -0.265 (inactive).
Consider `COc1cc(-c2noc(C3CCCN(S(=O)(=O)c4cccc(Cl)c4)C3)n2)cc(OC)c1OC` (stereo not drawn), for which the B-score was 0.77 (inactive).
Turning to `CCOc1ccc(-c2nnn(CC(=O)N3CCN(c4ccc(OC)cc4)CC3)n2)cc1OCC`, the B-score is 0.00223 (inactive).
The value for `Cc1ccc(N2CCN(S(=O)(=O)c3ccc(F)cc3)CC2)c(C)c1` was 1.98 (active).
As for `Cc1ccc(C)n1-c1ccncc1`, the B-score is -0.0105 (inactive).
The value for `CCOC(=O)Nc1ccc2c(c1)N(C(=O)CN1CCN3CCCC3C1)c1ccccc1CC2` (stereo not drawn) was -4.22 (active).
The value for `O=C(Nc1ccccc1F)C1C2C=CC3(O2)C1C(=O)N(c1cccnc1)C3C(=O)NC1CCCCC1` (stereo not drawn) was 0.728 (inactive); that for `O=S(=O)(c1cccc(-c2nnc(SC(F)F)n2-c2ccccc2)c1)N1CCCCC1` was 0.56 (inactive); that for `CC(=C1C(=O)c2ccccc2C1=O)N1CCN(c2ccccn2)CC1` was 0.0748 (inactive).
The value for `Cc1nc2c(-c3ccc(F)cc3)c(C)nn2c(C)c1CCC(=O)N1CCN(c2ccccn2)CC1` was -2.78 (active).
`Nc1ccc(-n2nncc2-c2ccco2)cc1`: the B-score is 0.0134 (inactive).
The value for `Nc1nnc(SCCN2C(=O)c3ccccc3S2(=O)=O)s1` was 2.64 (active); that for `CCOc1ccc(-c2nnc(-c3ccco3)o2)cc1` was 0.158 (inactive); that for `CCC(C(=O)OCCN(CC)CC)c1ccccc1` (stereo not drawn) was -11.7 (active).
The value for `O=C(O)CN(Cc1ccco1)S(=O)(=O)c1ccccc1` was 0.346 (inactive).
The value for `Cc1ccc(OCC(O)CN2CCN(CC(O)COc3ccc(C)cc3Cl)CC2)c(Cl)c1` (stereo not drawn) was 0.987 (inactive); that for `O=C(CCCN1C(=O)CSc2ncccc21)N1CCN(c2cccc(C(F)(F)F)c2)CC1` was -3.46 (active).
On to `CCN(CCCCOC(=O)c1ccc(OC)c(OC)c1)C(C)Cc1ccc(OC)cc1` (stereo not drawn), for which the B-score was -14.7 (active).
The value for `C=C(C)Cn1c(N2CCCC2)nc2c1c(=O)[nH]c(=O)n2C` was -2.42 (active); that for `COc1ccc(OCC(=O)N2CCOCC2)cc1` was -0.0545 (inactive).
The value for `O=S(=O)(O)c1nc2ccccc2n1Cc1ccc(Cl)cc1` was 0.456 (inactive); that for `Cc1ccc(-n2nc3c(c2NC(=O)CCC2CCCCC2)CS(=O)C3)cc1` (stereo not drawn) was 0.299 (inactive); that for `CCOC(=O)c1c(C)n(C)c2ccc(OC)c(NC(=O)CN3CCC4(CC3)OCCO4)c12` was -0.00466 (inactive).
